Inconclusive results are not listed. Activity calls are given as the source filed them. Calls come from the whole dose curve; as a rule, active = well fitted inhibition curve with a large enough effect; inconclusive = small, poorly fitted or top-dose-only effect; inactive = no such curve, though single readings can be large or run the other way.
Assay: qHTS Assay for Lipid Storage Modulators: COS7 Assay against Probe and Analogs
Details: COS7 lipid droplet area, BODIPY imaging, 18 h; cells loaded with 400 µM oleic acid
How it was run: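 COS7 cells treated 17-18 h with compound in 5% FBS medium, 0.2% DMSO and 400 microM oleic acid. Fixed cells stained with BODIPY 493/503 and Hoechst; lipid droplets counted from microscope images by visual review and image segmentation.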

Max response, inactive:
O=C(NC1CCCc2c1cnn2-c1ccc(F)cc1F)c1ccc(C(=O)c2ccccc2)cc1 (stereo not drawn) 18.1%, O=C(Nc1cccc2c1cnn2-c1ccc(F)cc1)c1ccccn1 3.22%, CCOc1ccc(CCNC(=O)c2ccc3[nH]ccc3c2)cc1OCC 20.9%, O=C(Nc1cccc2nn(-c3ccc(F)cc3)cc12)c1ccccn1 9.12%, O=C(N[C@H]1CCCc2c1cnn2-c1ccc(F)cc1F)c1ccccn1 6.84%, O=C(NC1CCCc2c1cnn2-c1ccc(F)cc1F)c1ccc(C2(C(F)(F)F)N=N2)cc1 (stereo not drawn) 3.15%, CCN(CC)C(=O)C1CCN(C(=O)C(C)(C)NC(=O)Nc2ccccc2Cl)CC1 -9.22%, CCOc1ccc(CCNC(=O)C2(c3ccccc3)CC2)cc1OCC 2.24%, O=C(CCCCCCC(=O)Nc1ccccc1)NO -18.2%, CCn1c(C(=O)NCCc2ccc(OC)c(OC)c2)cc2sccc21 3.82%, CCOc1ccc(CCNC(=O)c2cnon2)cc1OCC 8.92%, CN(C)CC(=O)NC1CCCc2c1cnn2-c1ccc(F)cc1F (stereo not drawn) 19.8%, CCOc1ccc(CCNC(=O)C2CCCCC2)cc1OCC -8.52%, O=C(NCCc1ccc2c(c1)OCO2)c1cc2sccc2n1Cc1ccccc1 19.6%, O=C(NC1CCCc2c1cnn2CCO)c1ccccn1 (stereo not drawn) 14.9%, CCOc1ccc(CCNC(=O)c2cccs2)cc1OCC -20.6%, CCOC(=O)C1CCN(C(=O)C(C)(C)NC(=O)Nc2ccc([N+](=O)[O-])cc2)CC1 8.04%, CCOc1ccc(CCNC(=O)c2ccc(N3N=C(C)CC3=O)cc2)cc1OCC 0.211%, CCn1c(C(=O)NCc2ccc(OC)c(OC)c2)cc2sccc21 0.0567%, COc1cc(C)c(Sc2cnc(NC(=O)c3ccc(CNC(C)C(C)(C)C)cc3)s2)cc1C(=O)N1CCN(C(C)=O)CC1 (stereo not drawn) -8.98%, O=C(NC1CCCc2c1cnn2-c1ccc(F)cc1F)C1CC1 (stereo not drawn) 3.35%

Potency, active:
O=C(NC1CCCc2c1cnn2-c1cccc(O)c1)c1ccccn1 (stereo not drawn) 4.18 µM, CCOc1ccc(CCNC(=O)c2cc3ccccc3n2Cc2cc(C)cc(C)n2)cc1OCC 1.48 µM, CCOc1ccc(C(C)CNC(=O)c2cc3sccc3n2Cc2ccccc2)cc1OCC (stereo not drawn) 11.8 µM, CC1=C(C(=O)NC2CCCc3c2cnn3-c2ccc(F)cc2F)OCCO1 (stereo not drawn) 13.2 µM, CC(NCc1ccc2c(c1)nc(NC(=O)c1ccc(-c3cn[nH]c3)s1)n2CC(C)(C)O)C(C)(C)C (stereo not drawn) 4.69 µM, CCOc1ccc(CCNC(=O)c2cc3sccc3n2C(C)C)cc1OCC 1.18 µM, CCOc1ccc(CCNC(=O)c2cc3ccccc3o2)cc1OCC 29.6 µM

From PubChem BioAssay AID652283 (National Center for Advancing Translational Sciences (NCATS), 2013)
